# Columns and labels:
# Assay in all cases: DAPPL (digital affinity profiling via proximity ligation, sequencing); 10 mM Tris-HCl pH 7.5, 50 mM NaCl, 1 mM DTT, 4% glycerol, room temperature, 30 min; GST-TFs on glutathione beads, 16-mer random dsDNA library, 0.1% formaldehyde crosslink after washing; high values mean tight binding
# [1] = target: T1, FEV (Homo sapiens, UniProt Q99581 1-238); details: protein: recombinant; tags: N-terminal GST; dsDNA, one strand shown
# T1 sequence: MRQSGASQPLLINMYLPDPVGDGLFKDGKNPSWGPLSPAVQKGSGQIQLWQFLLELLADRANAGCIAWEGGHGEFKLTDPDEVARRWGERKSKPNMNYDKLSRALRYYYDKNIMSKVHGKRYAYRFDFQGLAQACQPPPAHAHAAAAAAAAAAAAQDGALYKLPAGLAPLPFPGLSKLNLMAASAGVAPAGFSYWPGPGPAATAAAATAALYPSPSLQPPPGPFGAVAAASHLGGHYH
# Summary of the method: (§1)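 Human transcription factors carrying a GST fusion were produced in yeast, bound to glutathione beads, tagged with DNA barcodes and pooled together with a tag-only sample. Each pool was held with 200 nmole of a random double-stranded 16-mer DNA library in Tris/NaCl/DTT/glycerol buffer for 30 min at room temperature, then washed, crosslinked in 0.1% formaldehyde, proximity-ligated with BsaI/T4 ligase (1 h, 37 °C), PCR-amplified and sequenced on an Illumina NextSeq500. Binding signal is the read frequency of each hexamer for a given factor divided by its frequency in the tag-only sample.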
# [2] = target: ETV5 (Homo sapiens, UniProt P41161 1-510); details: protein: recombinant; tags: N-terminal GST; dsDNA, one strand shown
# ETV5, sequence (P41161 whole entry): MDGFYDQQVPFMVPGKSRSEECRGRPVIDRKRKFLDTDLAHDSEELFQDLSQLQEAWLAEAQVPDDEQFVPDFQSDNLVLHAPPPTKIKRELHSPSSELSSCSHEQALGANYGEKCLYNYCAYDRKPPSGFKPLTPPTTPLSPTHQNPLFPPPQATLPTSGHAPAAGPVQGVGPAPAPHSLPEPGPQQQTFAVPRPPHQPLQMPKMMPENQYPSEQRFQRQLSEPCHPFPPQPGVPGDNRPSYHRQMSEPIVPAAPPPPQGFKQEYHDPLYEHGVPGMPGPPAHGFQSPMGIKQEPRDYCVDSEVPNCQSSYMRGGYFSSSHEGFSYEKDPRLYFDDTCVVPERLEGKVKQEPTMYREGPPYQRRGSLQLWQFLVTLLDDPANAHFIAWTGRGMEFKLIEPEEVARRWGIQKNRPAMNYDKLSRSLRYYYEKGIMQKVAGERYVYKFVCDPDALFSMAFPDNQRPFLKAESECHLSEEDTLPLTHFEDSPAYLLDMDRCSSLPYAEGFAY
# Summary of the method: as §1
# [3] = target: HSF1 (Homo sapiens, UniProt Q00613 1-529); details: protein: recombinant; tags: N-terminal GST; chain copies: 3; dsDNA, one strand shown
# HSF1, sequence (Q00613 whole entry): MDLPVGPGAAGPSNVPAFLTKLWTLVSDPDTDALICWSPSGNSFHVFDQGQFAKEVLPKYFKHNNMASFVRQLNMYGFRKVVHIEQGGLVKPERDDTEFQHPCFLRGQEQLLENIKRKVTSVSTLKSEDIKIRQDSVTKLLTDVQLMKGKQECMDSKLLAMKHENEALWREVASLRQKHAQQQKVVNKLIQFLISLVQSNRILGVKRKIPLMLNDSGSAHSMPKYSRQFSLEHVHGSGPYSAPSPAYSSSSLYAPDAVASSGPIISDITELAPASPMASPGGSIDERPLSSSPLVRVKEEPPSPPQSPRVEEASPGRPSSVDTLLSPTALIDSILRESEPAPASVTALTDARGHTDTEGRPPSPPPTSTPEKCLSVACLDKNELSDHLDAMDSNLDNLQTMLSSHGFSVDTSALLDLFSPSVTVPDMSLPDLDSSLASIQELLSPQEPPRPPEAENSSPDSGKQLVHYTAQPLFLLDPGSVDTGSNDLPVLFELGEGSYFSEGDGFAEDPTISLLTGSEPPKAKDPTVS
# Summary of the method: as §1
# [4] = target: T2, SPIC (Homo sapiens, UniProt Q8N5J4 1-248); details: protein: recombinant; tags: N-terminal GST; dsDNA, one strand shown
# T2 sequence: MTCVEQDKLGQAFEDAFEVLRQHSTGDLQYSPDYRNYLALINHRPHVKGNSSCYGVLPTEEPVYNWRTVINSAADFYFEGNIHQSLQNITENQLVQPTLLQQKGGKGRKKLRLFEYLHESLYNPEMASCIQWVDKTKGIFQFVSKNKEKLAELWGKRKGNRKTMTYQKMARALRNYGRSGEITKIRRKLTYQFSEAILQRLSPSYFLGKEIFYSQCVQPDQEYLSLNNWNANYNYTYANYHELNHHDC
# Summary of the method: as §1
# [5] = target: ELF4 (Homo sapiens, UniProt Q99607 1-663); details: protein: recombinant; tags: N-terminal GST; dsDNA, one strand shown
# ELF4, sequence (Q99607 whole entry): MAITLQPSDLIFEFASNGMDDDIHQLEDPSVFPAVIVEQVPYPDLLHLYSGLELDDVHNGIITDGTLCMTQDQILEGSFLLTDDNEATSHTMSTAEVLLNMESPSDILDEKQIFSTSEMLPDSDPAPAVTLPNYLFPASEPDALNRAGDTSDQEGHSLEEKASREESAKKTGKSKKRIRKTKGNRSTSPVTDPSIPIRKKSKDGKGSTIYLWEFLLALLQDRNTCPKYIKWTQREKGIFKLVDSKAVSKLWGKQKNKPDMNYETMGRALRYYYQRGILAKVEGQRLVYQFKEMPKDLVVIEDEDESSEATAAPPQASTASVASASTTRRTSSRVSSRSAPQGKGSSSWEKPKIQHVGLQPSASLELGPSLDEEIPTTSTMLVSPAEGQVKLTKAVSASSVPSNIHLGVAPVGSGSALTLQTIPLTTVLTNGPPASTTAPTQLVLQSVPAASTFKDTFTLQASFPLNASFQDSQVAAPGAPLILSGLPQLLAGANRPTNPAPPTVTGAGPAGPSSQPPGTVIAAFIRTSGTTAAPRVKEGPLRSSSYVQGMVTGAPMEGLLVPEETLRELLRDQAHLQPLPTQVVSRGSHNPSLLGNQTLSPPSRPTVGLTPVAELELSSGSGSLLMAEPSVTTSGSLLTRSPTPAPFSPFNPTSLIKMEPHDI
# Summary of the method: as §1
# [6] = target: T3, ELK4 (Homo sapiens, UniProt P28324-2 1-405); details: protein: recombinant; tags: N-terminal GST; dsDNA, one strand shown
# T3 sequence: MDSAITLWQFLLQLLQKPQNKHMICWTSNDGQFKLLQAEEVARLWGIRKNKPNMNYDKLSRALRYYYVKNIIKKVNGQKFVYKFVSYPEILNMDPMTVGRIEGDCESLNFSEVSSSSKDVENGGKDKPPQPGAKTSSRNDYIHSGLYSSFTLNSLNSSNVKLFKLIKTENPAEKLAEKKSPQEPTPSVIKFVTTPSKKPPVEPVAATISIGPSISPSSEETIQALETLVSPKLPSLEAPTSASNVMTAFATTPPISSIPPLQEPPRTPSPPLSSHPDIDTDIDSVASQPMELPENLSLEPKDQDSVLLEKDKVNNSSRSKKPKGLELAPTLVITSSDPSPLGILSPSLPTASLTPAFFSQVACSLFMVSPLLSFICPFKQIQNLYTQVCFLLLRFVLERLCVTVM
# Summary of the method: as §1
# [7] = target: T4, ETV2 (Homo sapiens, UniProt O00321 1-342); details: protein: recombinant; tags: N-terminal GST; dsDNA, one strand shown
# T4 sequence: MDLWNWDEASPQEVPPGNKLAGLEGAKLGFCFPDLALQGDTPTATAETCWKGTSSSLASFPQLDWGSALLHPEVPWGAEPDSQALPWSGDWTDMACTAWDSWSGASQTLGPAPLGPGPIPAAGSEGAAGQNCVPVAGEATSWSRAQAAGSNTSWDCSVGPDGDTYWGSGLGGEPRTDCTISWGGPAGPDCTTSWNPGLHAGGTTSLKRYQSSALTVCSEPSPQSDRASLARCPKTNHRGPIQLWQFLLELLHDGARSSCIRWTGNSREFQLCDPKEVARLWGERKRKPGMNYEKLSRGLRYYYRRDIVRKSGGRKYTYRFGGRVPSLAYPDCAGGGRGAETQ
# Summary of the method: as §1
# [8] = target: T5, ELF3 (Homo sapiens, UniProt P78545 1-371); details: protein: recombinant; tags: N-terminal GST; dsDNA, one strand shown
# T5 sequence: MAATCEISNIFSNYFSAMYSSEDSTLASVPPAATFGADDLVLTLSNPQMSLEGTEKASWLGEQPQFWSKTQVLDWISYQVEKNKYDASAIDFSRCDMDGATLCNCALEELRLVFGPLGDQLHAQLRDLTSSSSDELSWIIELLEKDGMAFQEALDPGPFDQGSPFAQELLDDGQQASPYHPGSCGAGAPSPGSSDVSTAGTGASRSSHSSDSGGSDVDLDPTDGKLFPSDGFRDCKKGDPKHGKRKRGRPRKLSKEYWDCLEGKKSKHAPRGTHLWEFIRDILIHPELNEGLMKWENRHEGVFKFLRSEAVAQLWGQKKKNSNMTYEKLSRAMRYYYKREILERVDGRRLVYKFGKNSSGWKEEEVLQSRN
# Summary of the method: as §1
# [9] = target: CRX (Homo sapiens, UniProt O43186 1-299); details: protein: recombinant; tags: N-terminal GST; dsDNA, one strand shown
# CRX, sequence (O43186 whole entry): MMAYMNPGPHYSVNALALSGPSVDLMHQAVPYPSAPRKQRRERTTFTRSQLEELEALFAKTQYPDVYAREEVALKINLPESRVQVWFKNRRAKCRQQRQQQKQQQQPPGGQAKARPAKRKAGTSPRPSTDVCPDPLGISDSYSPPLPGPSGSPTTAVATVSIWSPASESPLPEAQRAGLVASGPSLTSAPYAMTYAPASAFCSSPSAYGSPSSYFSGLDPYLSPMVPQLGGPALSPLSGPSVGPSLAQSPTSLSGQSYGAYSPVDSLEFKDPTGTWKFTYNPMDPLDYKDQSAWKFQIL
# Summary of the method: as §1
# [10] = target: ETV1 (Homo sapiens, UniProt P50549 1-477); details: protein: recombinant; tags: N-terminal GST; dsDNA, one strand shown
# ETV1, sequence (P50549 whole entry): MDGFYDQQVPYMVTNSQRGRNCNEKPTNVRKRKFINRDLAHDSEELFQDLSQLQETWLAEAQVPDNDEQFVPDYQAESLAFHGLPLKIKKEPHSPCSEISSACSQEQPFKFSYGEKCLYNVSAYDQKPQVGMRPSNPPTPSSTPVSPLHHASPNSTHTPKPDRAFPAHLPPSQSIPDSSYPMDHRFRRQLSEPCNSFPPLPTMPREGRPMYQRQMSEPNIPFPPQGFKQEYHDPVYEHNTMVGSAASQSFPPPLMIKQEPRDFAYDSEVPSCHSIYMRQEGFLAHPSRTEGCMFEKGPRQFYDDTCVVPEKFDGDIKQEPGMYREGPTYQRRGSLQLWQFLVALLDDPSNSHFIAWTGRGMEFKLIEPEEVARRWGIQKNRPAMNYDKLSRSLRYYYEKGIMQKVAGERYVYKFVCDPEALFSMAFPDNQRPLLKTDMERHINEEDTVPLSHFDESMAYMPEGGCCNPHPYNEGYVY
# Summary of the method: as §1
# [11] = target: T6, ERF (Homo sapiens, UniProt P50548 1-548); details: protein: recombinant; tags: N-terminal GST; dsDNA, one strand shown
# T6 sequence: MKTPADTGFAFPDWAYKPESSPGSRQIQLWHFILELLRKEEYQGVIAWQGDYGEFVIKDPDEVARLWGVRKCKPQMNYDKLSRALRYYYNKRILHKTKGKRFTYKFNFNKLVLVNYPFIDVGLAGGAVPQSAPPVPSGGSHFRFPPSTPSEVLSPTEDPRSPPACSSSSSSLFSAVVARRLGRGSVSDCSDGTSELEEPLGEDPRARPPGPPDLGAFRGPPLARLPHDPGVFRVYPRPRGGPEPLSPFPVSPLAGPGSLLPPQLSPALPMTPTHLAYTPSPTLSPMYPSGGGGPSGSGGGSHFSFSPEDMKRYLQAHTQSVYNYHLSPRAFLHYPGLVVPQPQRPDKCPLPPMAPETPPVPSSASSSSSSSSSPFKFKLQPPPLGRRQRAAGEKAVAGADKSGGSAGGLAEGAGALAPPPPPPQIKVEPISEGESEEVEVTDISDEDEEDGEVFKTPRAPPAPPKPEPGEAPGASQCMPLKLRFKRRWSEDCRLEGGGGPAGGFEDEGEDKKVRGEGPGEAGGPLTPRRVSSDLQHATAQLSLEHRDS
# Summary of the method: as §1
# [12] = target: T7, ETV3L (Homo sapiens, UniProt Q6ZN32 1-361); details: protein: recombinant; tags: N-terminal GST; dsDNA, one strand shown
# T7 sequence: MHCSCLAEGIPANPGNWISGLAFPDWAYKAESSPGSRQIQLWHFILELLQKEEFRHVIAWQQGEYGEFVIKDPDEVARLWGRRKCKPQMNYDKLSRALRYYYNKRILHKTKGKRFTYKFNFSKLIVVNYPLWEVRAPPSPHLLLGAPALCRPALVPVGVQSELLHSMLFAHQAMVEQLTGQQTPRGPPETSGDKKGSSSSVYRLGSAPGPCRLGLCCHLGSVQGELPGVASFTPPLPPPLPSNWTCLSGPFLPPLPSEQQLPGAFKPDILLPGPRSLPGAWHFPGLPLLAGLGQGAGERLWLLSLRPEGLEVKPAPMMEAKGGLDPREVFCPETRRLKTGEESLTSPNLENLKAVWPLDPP
# Summary of the method: as §1
# [13] = target: T8, ETS2 (Homo sapiens, UniProt P15036 1-469); details: protein: recombinant; tags: N-terminal GST; dsDNA, one strand shown
# T8 sequence: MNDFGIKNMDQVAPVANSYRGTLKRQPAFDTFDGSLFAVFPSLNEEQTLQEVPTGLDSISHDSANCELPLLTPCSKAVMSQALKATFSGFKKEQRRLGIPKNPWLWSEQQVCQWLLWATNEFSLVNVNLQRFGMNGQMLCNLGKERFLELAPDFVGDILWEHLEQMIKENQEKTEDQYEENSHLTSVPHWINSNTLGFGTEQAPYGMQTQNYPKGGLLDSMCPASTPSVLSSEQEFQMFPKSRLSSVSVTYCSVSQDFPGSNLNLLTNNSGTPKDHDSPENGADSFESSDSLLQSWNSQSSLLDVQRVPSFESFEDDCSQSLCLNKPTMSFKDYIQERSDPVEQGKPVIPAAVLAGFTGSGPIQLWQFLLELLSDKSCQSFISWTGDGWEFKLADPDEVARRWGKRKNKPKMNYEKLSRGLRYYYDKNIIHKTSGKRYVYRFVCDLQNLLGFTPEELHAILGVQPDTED
# Summary of the method: as §1
# [14] = target: T9, SPDEF (Homo sapiens, UniProt O95238 1-335); details: protein: recombinant; tags: N-terminal GST; dsDNA, one strand shown
# T9 sequence: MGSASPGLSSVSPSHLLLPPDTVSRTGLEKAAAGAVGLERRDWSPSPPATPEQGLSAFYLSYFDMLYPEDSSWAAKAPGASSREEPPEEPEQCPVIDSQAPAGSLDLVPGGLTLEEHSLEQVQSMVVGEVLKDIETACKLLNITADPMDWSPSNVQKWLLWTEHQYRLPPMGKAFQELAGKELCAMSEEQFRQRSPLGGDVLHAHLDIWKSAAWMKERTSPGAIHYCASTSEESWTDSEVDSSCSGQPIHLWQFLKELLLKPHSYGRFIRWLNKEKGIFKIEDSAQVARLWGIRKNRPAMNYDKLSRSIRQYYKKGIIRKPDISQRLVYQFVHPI
# Summary of the method: as §1
# [15] = target: T10, ETV7 (Homo sapiens, UniProt Q9Y603 1-341); details: protein: recombinant; tags: N-terminal GST; dsDNA, one strand shown
# T10 sequence: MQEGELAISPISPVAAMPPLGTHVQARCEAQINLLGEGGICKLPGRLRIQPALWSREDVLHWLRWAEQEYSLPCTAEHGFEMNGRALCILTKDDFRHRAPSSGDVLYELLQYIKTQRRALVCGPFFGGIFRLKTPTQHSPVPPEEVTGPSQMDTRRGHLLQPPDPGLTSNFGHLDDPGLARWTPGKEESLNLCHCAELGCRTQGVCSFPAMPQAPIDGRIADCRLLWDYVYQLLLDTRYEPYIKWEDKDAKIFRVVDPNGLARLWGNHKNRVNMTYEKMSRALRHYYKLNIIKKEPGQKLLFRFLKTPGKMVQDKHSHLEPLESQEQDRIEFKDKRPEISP
# Summary of the method: as §1
# [16] = target: T11, ELF5 (Homo sapiens, UniProt Q9UKW6-2 1-255); details: protein: recombinant; tags: N-terminal GST; dsDNA, one strand shown
# T11 sequence: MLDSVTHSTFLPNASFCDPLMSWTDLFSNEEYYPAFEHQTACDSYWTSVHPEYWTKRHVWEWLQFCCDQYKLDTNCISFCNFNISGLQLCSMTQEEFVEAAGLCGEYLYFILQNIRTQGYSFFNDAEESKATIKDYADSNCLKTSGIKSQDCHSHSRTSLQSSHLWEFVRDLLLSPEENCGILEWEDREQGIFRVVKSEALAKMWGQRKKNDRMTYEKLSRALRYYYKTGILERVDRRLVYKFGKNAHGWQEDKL
# Summary of the method: as §1
# [17] = target: T12, ETV3 (Homo sapiens, UniProt P41162-2 1-143); details: protein: recombinant; tags: N-terminal GST; dsDNA, one strand shown
# T12 sequence: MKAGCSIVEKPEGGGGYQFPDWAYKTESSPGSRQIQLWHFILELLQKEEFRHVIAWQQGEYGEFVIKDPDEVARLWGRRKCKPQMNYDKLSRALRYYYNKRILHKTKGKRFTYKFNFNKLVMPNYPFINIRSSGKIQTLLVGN
# Summary of the method: as §1
# [18] = target: ETV6 (Homo sapiens, UniProt P41212 1-452); details: protein: recombinant; tags: N-terminal GST; dsDNA, one strand shown
# ETV6, sequence (P41212 whole entry): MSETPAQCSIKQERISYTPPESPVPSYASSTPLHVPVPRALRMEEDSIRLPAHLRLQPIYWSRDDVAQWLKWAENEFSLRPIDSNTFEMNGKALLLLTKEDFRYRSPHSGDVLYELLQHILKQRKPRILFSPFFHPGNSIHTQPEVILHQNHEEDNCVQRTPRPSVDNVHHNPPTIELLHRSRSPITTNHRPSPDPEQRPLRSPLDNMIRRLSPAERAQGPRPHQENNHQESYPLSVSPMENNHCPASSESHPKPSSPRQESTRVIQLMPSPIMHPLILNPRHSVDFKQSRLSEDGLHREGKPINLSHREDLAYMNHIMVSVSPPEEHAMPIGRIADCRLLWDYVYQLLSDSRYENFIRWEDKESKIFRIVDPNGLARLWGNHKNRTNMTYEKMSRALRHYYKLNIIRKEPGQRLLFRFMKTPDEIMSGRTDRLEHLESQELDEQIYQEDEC
# Summary of the method: as §1
sequence,measurement,setting,value
ATCCTA,binding signal,[1],"1.32 fold enrichment (6-mer frequency, TF over GST control)"
same,binding signal,[2],"1.37 fold enrichment (6-mer frequency, TF over GST control)"
same,binding signal,[3],"1.61 fold enrichment (6-mer frequency, TF over GST control)"
same,binding signal,[4],"1.44 fold enrichment (6-mer frequency, TF over GST control)"
same,binding signal,[5],"1.32 fold enrichment (6-mer frequency, TF over GST control)"
same,binding signal,[6],"1.26 fold enrichment (6-mer frequency, TF over GST control)"
same,binding signal,[7],"1.41 fold enrichment (6-mer frequency, TF over GST control)"
same,binding signal,[8],"1.24 fold enrichment (6-mer frequency, TF over GST control)"
same,binding signal,[9],"2.19 fold enrichment (6-mer frequency, TF over GST control)"
same,binding signal,[10],"1.32 fold enrichment (6-mer frequency, TF over GST control)"
same,binding signal,[11],"1.34 fold enrichment (6-mer frequency, TF over GST control)"
same,binding signal,[12],"1.32 fold enrichment (6-mer frequency, TF over GST control)"
same,binding signal,[13],"1.43 fold enrichment (6-mer frequency, TF over GST control)"
same,binding signal,[14],"1.72 fold enrichment (6-mer frequency, TF over GST control)"
same,binding signal,[15],"1.37 fold enrichment (6-mer frequency, TF over GST control)"
same,binding signal,[16],"1.45 fold enrichment (6-mer frequency, TF over GST control)"
same,binding signal,[17],"1.33 fold enrichment (6-mer frequency, TF over GST control)"
same,binding signal,[18],"1.34 fold enrichment (6-mer frequency, TF over GST control)"

# From article PMC7862700, “An all-to-all approach to the identification of sequence-specific readers for epigenetic DNA modifications on cytosine”
